Lamin A splicing: qHTS Assay for Modulators of Lamin A Splicing; HeLa LMNA splicing GFP/RFP minigene ratio, 48 h; actives 0.01% (n = 200,000); Potency, µM (titrated, usually from 46.1 µM), without a hit: top-dose ratio change, negative = inhibition, usual class: inhibitors; AID 1487, 2009; active = well fitted inhibition curve with a large enough effect in the signal ratio, with a control signal flat, not every such curve was filed as active; inconclusive = small, poorly fitted or top-dose-only effect, or effect the other way, or a change in a side signal; the % refers to the signal ratio; note: potency is the fitted concentration of half-maximal effect
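S3 HeLa stable clones carrying a lamin A-EGFP splicing minigene plus DsRed2 were seeded at 600 cells/well in Opti-MEM with 2% FBS, pin-dosed and incubated 48 h at 37°C. Acumen cytometry (488 nm) gave the GFP/RFP total-intensity ratio.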
PNC inhibitor: High Content Assay for Compounds that inhibit the Assembly of the Perinucleolar Compartment; activity change (PNC), negative = inhibition, % at 10 µM; PC3M PTB-GFP, PNC prevalence imaging, 16 h; hits give low values; AID 2417, 2010; actives 3.1% (n = 140,000);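 active = readout at or below -70, meaning at least 70% loss of cells showing the perinucleolar compartment, a nuclear body marking cancer cells; inconclusive = readout between -30 and a set limit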;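 note: plate controls were DMSO wells for no effect and camptothecin positive control wells for full effect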
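Read-out is percentage of cells bearing a perinucleolar compartment, from automated 20x imaging of fixed, Hoechst-stained PC3M PTB-GFP cells. Cells were seeded 4 h, then exposed 16 h to compound (23 nl of library stock) in duplicate plates.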
ALDH1A1 inh: qHTS Assay for Inhibitors of Aldehyde Dehydrogenase 1 (ALDH1A1) | actives 7.3% (n = 220,000) | Potency, µM (doses to about 75.3 µM), without a hit: at the top dose activity, negative = inhibition, actives largely listed as inhibitors | AID 1030, 2008 | Purified ALDH1A1, NADH fluorescence, propionaldehyde substrate;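 note: potency is the fitted concentration of half-maximal effect; plate controls were no enzyme wells and a reference inhibitor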
ALOX12 inhib: qHTS Assay for Inhibitors of 12-hLO (12-human lipoxygenase); purified 12-hLO, xylenol orange hydroperoxide absorbance; Potency, µM (top dose mostly 57.1 µM), inactives show at the top dose activity change, negative = inhibition, actives largely listed as inhibitors; actives 0.12% (n = 150,000); AID 1452, 2008; active = well fitted inhibition curve with a large enough effect; inconclusive = small, poorly fitted or top-dose-only effect; note: potency is the fitted concentration of half-maximal effect; nearly all actives have a fitted effect of over 55% in size
Target sequence (P18054 whole entry, looked up): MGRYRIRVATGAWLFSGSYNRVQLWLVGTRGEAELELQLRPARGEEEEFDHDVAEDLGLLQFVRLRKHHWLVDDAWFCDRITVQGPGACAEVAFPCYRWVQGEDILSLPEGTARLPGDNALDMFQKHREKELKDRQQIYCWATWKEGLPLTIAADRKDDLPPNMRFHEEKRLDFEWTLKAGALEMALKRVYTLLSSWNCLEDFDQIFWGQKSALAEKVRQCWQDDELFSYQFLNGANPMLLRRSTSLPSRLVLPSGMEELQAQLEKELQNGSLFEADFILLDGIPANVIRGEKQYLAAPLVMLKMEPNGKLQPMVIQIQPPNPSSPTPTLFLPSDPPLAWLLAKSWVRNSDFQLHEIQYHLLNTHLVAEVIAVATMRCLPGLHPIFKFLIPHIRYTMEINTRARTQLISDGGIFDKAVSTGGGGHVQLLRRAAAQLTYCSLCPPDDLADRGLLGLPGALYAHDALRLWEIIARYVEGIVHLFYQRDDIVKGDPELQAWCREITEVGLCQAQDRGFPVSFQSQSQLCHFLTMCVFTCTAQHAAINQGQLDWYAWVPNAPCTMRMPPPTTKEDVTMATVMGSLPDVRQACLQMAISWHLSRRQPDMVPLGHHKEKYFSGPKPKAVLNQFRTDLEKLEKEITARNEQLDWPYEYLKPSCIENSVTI
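Hydroperoxide formation by human 12-lipoxygenase from 40 uM arachidonic acid was followed colorimetrically via ferric-xylenol orange complex, using the 573/405 nm absorbance ratio. Enzyme concentration was 150 nM, with 30 min reaction at room temperature.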
HPGD inh: qHTS Assay for Inhibitors of HPGD (15-Hydroxyprostaglandin Dehydrogenase). AID 894, 2007. Potency, µM, inactives show at the highest dose activity change, negative = inhibition, actives largely listed as inhibitors. actives 4.3% (n = 150,000). 15-hydroxyprostaglandin dehydrogenase [NAD(+)] (Homo sapiens), P15428. purified HPGD, NADH fluorescence kinetic, PGE2 substrate; note: potency is the fitted concentration of half-maximal effect
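NADH formation kinetics: reaction with 30 uM PGE2 and 1 mM NAD+ (final), 20 nM enzyme, Tris-HCl pH 8 with Tween 20, after 15 min compound preincubation at room temperature. Fluorescence change, last versus first of five reads.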
Numbers without * were called inactive; ? = inconclusive; . = not tested or not shown; [ ] = another dose, or the depositor's remark. Hits are enriched below; roughly 10% of the tested compounds scored in any of these assays. Unless noted, calls come from the whole dose curve; as a rule, active = well fitted inhibition curve with a large enough effect (not every such curve was filed as active); inconclusive = small, poorly fitted or top-dose-only effect, or another doubt; inactive = no such curve, though single readings can be large or run the other way. Unless noted, % is set by controls: 0 for no effect and ±100 for the full control effect.

SMILES	Lamin A splicing	PNC inhibitor	ALDH1A1 inh	ALOX12 inhib	HPGD inh
O=C(CCCc1nc(-c2ccccc2)no1)NCc1cccnc1	?	-5.3	14.1µM*	-2.8%	-13.8%
Cc1cc(/C=N/O)c(C)n1-c1ccccc1	-14.2%	0.0	-6.9%	-5.9%	-27.4%
O=C(N=Nc1ccc(NOC(=O)c2ccccc2Br)cc1)c1ccccc1O	?	.	22.4µM*	.	.
O=C(c1ccccc1)N1CCCCC(S(=O)(=O)c2ccc3ccccc3c2)C1=O (configuration not stated)	7.4%	7.6	10µM*	-7.5%	-5.4%
O=C(CCN1C(=O)C2C3C=CC(C3)C2C1=O)NCCc1ccccc1Cl (configuration not stated)	-0.5%	15.6	8.91µM*	6.4%	-12.9%
Cc1cc(C(=O)NCCC2=CCCCC2)c(C)o1	-9.1%	-80.8*	11.2µM*	1.8%	?
Cc1cccc(-n2nnnc2-c2cnccc2C(F)(F)F)c1C	.	.	15.8µM*	.	.
Cc1c(Cl)cccc1NC(=O)N1CCC(CN2CCOCC2)CC1	-15.6%[46 µM]	.	.	.	.
Cc1ccc2c(C)nc(Nc3nc(CSc4nnnn4-c4ccccc4)cc(=O)[nH]3)nc2c1	-4.5%	?	3.98µM*	1.8%	-23.7%
Cc1cc(C(=O)OCC(N)=O)c(C)n1-c1ccccc1	?	.	1.2%	.	.
COc1ccc(C2CC(c3c(-c4ccccc4)c4cc(Cl)ccc4[nH]c3=O)=NN2S(C)(=O)=O)cc1 (configuration not stated)	8.5%	-13.3	0.398µM*	1.0%	-7.2%
Cc1cc(Nc2ccc(O)cc2)ccc1N	.	.	3.16µM*	-7.5%	-13.4%
CCOC(=O)CSc1nnc(CNC(=O)c2ccc(OC)cc2)n1Cc1ccccc1	8.4%	12.7	-6.6%	-3.3%	-6.8%
O=C1COc2ccc(C(=O)COC(=O)c3ccc4ccccc4n3)cc2N1	-4.8%	3.5	4.5%	1.5%	-17.8%
COc1ccc(NS(=O)(=O)c2ccc(N3CCCC3)c(NC(=S)Nc3cccc(S(=O)(=O)N(C)C)c3)c2)cc1	?	?	3.16µM*	-12.6%	3.16µM*
O=C(Nc1ccccc1C(F)(F)F)c1cccnc1	2.9%	48.5	7.1%	-1.2%	-7.1%
O=c1[nH]n2c(=O)c3c([nH]c2c1N=Nc1cccc(Cl)c1)CCC3	?	?	?	2.0%	7.08µM*
COc1cccc(-c2cc(=O)c3ccc(OC)cc3o2)c1	-6.1%	.	?	0.0%	?
COc1ccc(S(=O)(=O)N2CCCN(CC(=O)Nc3ccc(OC)c(Cl)c3)CC2)cc1	-11.5%	4.7	1.58µM*	-13.9%	-15.9%
O=C(N/N=C/c1ccc(OCc2ccccc2)cc1)c1cccs1	4.1%	61.6	?	2.0%	?
N#Cc1c2c(c(-n3cnc4ccccc43)n3c1nc1ccccc13)CCC2	5.0%	-25.3	2.3%	1.0%	-19.2%
COC(=O)C1=C(C)N(CCc2ccc(OC)c(OC)c2)C(=O)C1	-8.5%	-22.2	?	-5.8%	-16.2%
CCOC(=O)c1ccc(CN(Cc2ccccc2C)S(=O)(=O)c2ccc(C(C)(C)C)cc2)cc1	-1.2%[46 µM]	.	.	.	.
CC1CCN(C(=O)C2COc3ccccc3C2)CC1 (configuration not stated)	-0.7%[46 µM]	.	.	.	.
Cc1cc(NC(=O)CSc2nc(-c3ccco3)cc(C(F)(F)F)n2)no1	?	-115.7*	1.6%	13.1%	-25.2%
SMILES	Lamin A splicing	PNC inhibitor	ALDH1A1 inh	ALOX12 inhib	HPGD inh
Cc1nc(-c2ccc(C(=O)N3CCOCC3)cc2)cs1	4.7%	?	10.3%	-0.7%	8.91µM*
O=[N+]([O-])c1cc2c(cc1/C=N/n1c(-c3ccccn3)n[nH]c1=S)OCO2	-6.6%	?	28.2µM*	-3.2%	?
Cc1oc2ncn(CC(C)C)c(=O)c2c1C(=O)N(CCN(C)C)Cc1ccccc1	3.8%[46 µM]	.	.	.	.
CS(=O)(=O)N1CCC2(CCCN(C(=O)Nc3cccc(C#N)c3)C2)CC1	.	.	12.8%	1.7%	-2.0%
O=C(CSc1ccccn1)Nc1ccc(Br)cn1	12.1%	-13.6	-10.6%	1.9%	-11.2%
C=CCn1c(SCc2c(C)noc2C)nc2ccccc2c1=O	1.6%	?	-11.1%	1.0%	-18.6%
Cc1ccc(C2=CC(c3ccccc3F)n3c(nc4ccccc43)N2)cc1C (configuration not stated)	0.5%[46 µM]	.	.	.	.
Oc1c(Cl)cc(Cl)cc1C=Nc1cc(C(F)(F)F)ccc1N1CCc2ccccc2C1	.	.	-3.3%	.	.
Cc1ccc(O)c(C(=O)c2cc(C#N)c(=O)n(CC3CCCO3)c2)c1 (configuration not stated)	-17.6%	-9.5	?	-6.2%	-22.3%
COc1cc(O)ccc1C(C)=O	-4.2%	.	0.0%	-8.4%	-4.5%
CC(=O)N1CCC2(CC1)OC(=O)C(C)=C2C(=O)NCc1ccc(Cl)cc1	-3.5%[46 µM]	.	.	.	.
O=C(NCCN1CCOCC1)c1ccc2c(c1)N(Cc1cccc(F)c1)C(=O)c1ccccc1S2	-0.8%[9.22 µM]	.	28.2µM*	.	.
CCC(C)(C)NC(=O)c1ccc(S(=O)(=O)N2CCCCCC2)cc1	.	.	-5.1%	.	.
O=C(O)[C@@H]1Cc2c([nH]c3ccccc23)[C@@H](CCCCO)N1	.	.	1.1%[13.5 µM]	0.3%[11.4 µM]	-11.1%
Cc1scc(C(=O)NCc2ccco2)c1-c1ccccc1	4.3%	?	?	-22.2%	31.6µM*
Cc1ccc(O)c(-c2cc(C(F)(F)C(F)F)[nH]n2)c1	-8.9%	-7.3	16.9%	-19.9%	15.8µM*
CC1=NN(c2nc(-c3ccc(F)cc3)cs2)C(=O)C1	-2.2%	22.2	1.3%	-0.2%	-5.0%
O=C(Cc1ccccc1)NC1CC(=O)N(c2ccc3c(c2)OCCO3)C1 (configuration not stated)	7.8%[46 µM]	.	.	.	.
COc1ccc(-c2noc(CCC(=O)Nc3cccnc3)n2)cc1OC	?	-100.0*	?	-2.6%	-26.4%
O=C(Nc1cnn(Cc2ccc(Cl)cc2Cl)c1)c1noc2c1CCCC2	?	28.9	14.1µM*	-9.2%	-25.5%
Cc1ccc(NC(=O)CSc2nnc(-c3cccs3)n2Cc2ccco2)cc1	13.3%	17.9	-2.8%	-3.7%	3.9%

High-throughput results as filed in PubChem BioAssay.
